Screening data as filed in PubChem BioAssay.
AI-2 QS modul: modulates the Vibrio harveyi AI-2 quorum sensing system; activity change, % at 7.5 µM; Vibrio harveyi JMH597 AI-2 luminescence/OD600 ratio, 9 h; hits give low values; strain lacks LuxN and CqsS sensors; 0 = neutral-control median; AID 2094; 300,000 compounds, 0.4% hits; in the data active means activity change below about -75%, passing the limit was not always enough;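 further: luminescence divided by OD600 gain over 9 h not by final OD600 alone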
E coli growth-1: bacterial growth inhibition, counter-screen for AddAB inhibitors; E. coli V3065 growth, OD600 absorbance, 18 h; inhibition, % at 11.9 µM; 330,000 compounds, 0.27% hits; AID 449728;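 active means inhibition above the campaign's mean inhibition across all tested compounds plus 3 SD, cut at about 9.9% in these data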;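 further: uninfected addAB+ strain grown without phage in ampicillin broth; 0% = DMSO wells and 100% = ciprofloxacin 0.95 µg/ml wells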
AddAB inh: less growth of phage-infected E. coli with AddAB. E. coli expressing H. pylori AddAB, absorbance growth. inhibition, % at 11.9 µM. 330,000 compounds, 0.29% hits; in the data active means inhibition above about 12%;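 further: 0% = vehicle wells of infected cells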
Tat transport: blocks Tat-dependent protein export in E. coli; E. coli MC4100 TorA-mCherry Tat export, fluorescence; inhibition, % at 10 µM; 340,000 compounds, 0.036% hits;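 active means mean replicate inhibition at least 50% and at least half of replicates individually reaching 50%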;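 further: exported cargo escapes ClpAP degradation while cytoplasmic cargo is degraded and loses fluorescence; 0% = median of neutral control wells and 100% = median of NaSCN control wells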
E coli growth-2: blocks Escherichia coli growth. OD600, 23 h; hits give low values. OD600 absorbance (no concentration beside the values). 330,000 compounds, 0.21% hits. AID 1053175;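 active means OD600 absorbance below the run mean of sample wells minus 3.6 SD, in any replicate, cut at about 0.56 in these data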
phage Ecoli inh: E. coli growth loss with phage present; 360,000 compounds, 0.26% hits; inhibition, % at 11.9 µM; growth absorbance; in the data active means inhibition above about 11%
AddAB conf: confirmation screen: growth loss of phage-infected E. coli expressing H. pylori AddAB | shares compounds with AddAB inh | inhibition, % at 11.9 µM | E. coli V3065 expressing H. pylori AddAB, T4 phage, OD; T4 phage with gene 2 nonsense mutations | 880 compounds, 64% hits;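 active means mean inhibition above a set limit taken from the earlier primary screen, cut at about 13% in these data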;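 further: higher means less bacterial growth since AddAB block lets phage replicate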
RecBCD counter: reduces growth of phage-infected RecBCD+ E. coli, AddAB inhibitor counter-screen; inhibition, % at 11.9 µM; E. coli V66 + mutant T4 phage, OD growth; shares compounds with AddAB inh; 880 compounds, 73% hits;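 active means mean inhibition above the mean of solvent-only control wells plus 3 SD, cut at about 4% in these data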;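 further: optical density read after an 18 h incubation at 37 °C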
bact viab count: reduces bacterial viability, AddAB inhibitor counter-screen. AID 488956. shares compounds with AddAB inh. 880 compounds, 35% hits. absorbance (AddAB counterscreen). inhibition, % at 11.9 µM; in the data active means inhibition above about 25%
RecBCD conf: growth loss of phage-infected V66 E. coli, RecBCD confirmation screen; shares compounds with phage Ecoli inh; 890 compounds, 45% hits; inhibition, % at 11.9 µM; E. coli V66 + T4 2- phage, growth OD;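 active means mean inhibition over triplicates exceeding the hit threshold derived in the original primary screen, cut at about 11% in these data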
Ecoli viability: inhibits E. coli viability, flagging RecBCD hits as nonselective; shares compounds with phage Ecoli inh; absorbance (OD) growth; inhibition, % at 11.9 µM; 890 compounds, 29% hits; AID 651983; in the data active means inhibition above about 20%;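 further: E. coli strain V66 grown with compound alone and no phage infection; 0% = bacteria with DMSO vehicle only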
AddAB counter: growth loss of phage-infected AddAB E. coli, RecBCD counter-screen. shares compounds with phage Ecoli inh. E. coli expressing H. pylori AddAB + T4 phage, OD growth; gene 2 mutant T4, recBCD-deleted host. inhibition, % at 11.9 µM. 890 compounds, 45% hits;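 active means mean inhibition above the solvent-only control wells' mean plus 3 SD, cut at about 22% in these data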;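 further: higher means less bacterial growth from phage killing when AddAB is blocked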
An asterisk follows results filed as active. A selection: hits, their analogues and other compounds. The true share with any hit is near 0.79%.

For O=[N+]([O-])c1cc(S(=O)(=O)Nc2ccc(Cl)cc2)ccc1NN=Cc1ccncc1 the results were E coli growth-2 0.71.
`O=c1[nH]c(=O)n([C@H]2C[C@H](O)[C@@H](CO)O2)cc1C(F)(F)F` gave AI-2 QS modul -108*, E coli growth-1 9, AddAB inh 13*, Tat transport 16, phage Ecoli inh 11*, AddAB conf 40*, RecBCD counter 9.6*, bact viab count 13, RecBCD conf 17*, Ecoli viability 13 and AddAB counter 26*.
For Nc1ccc(S(=O)(=O)Nc2nccs2)cc1 the results were E coli growth-1 15*, AddAB inh 29*, Tat transport 2, E coli growth-2 0.65, phage Ecoli inh 12*, AddAB conf 10, RecBCD counter 5.5*, bact viab count 16, RecBCD conf 6, Ecoli viability 4 and AddAB counter 27*.
For Nc1nc(F)nc2c1ncn2[C@@H]1O[C@H](CO)[C@@H](O)[C@H]1O the results were AI-2 QS modul 18, E coli growth-1 75*, AddAB inh 75*, Tat transport -1, phage Ecoli inh 68*, AddAB conf 74*, RecBCD counter 64*, bact viab count 77*, RecBCD conf 70*, Ecoli viability 63* and AddAB counter 78*.
For O=c1c2cc(Br)ccc2nc(-c2cccc(C(F)(F)F)c2)n1O the results were AI-2 QS modul 35, E coli growth-1 16*, AddAB inh 16*, Tat transport -13, E coli growth-2 0.71, phage Ecoli inh 17*, AddAB conf 8, RecBCD counter 16*, bact viab count 5, RecBCD conf 8, Ecoli viability 11 and AddAB counter 17.
For CCCCC(=O)NC(c1ccccc1)c1ccc2cccnc2c1O (configuration not stated) the results were E coli growth-1 31*, AddAB inh 26*, Tat transport -9, phage Ecoli inh 24*, AddAB conf 27*, RecBCD counter 25*, bact viab count 24, RecBCD conf 12*, Ecoli viability 16 and AddAB counter 29*.
COc1ccc(/C=C2\SC(=O)N(CC(=O)NNC(=O)c3ccccc3O)C2=O)cc1OC was read as AI-2 QS modul 2, E coli growth-1 18*, AddAB inh 23*, Tat transport -6, phage Ecoli inh 16*, AddAB conf 20*, RecBCD counter 14*, bact viab count 16, RecBCD conf 6, Ecoli viability 9 and AddAB counter 16.
COC(=O)NN=Cc1cccc(OC(=O)c2ccc3c(c2)OCO3)c1 was read as E coli growth-2 0.69.
`Clc1cccc(C=NN2CCN(Cc3ccccc3)CC2)c1` gave E coli growth-2 0.66.
Screening O=C(CSc1nnc(-c2ccccc2O)n1Cc1ccccc1)NNC(=O)c1ccccc1O returned AI-2 QS modul 35, E coli growth-1 14*, AddAB inh 25*, Tat transport 18, E coli growth-2 0.6, phage Ecoli inh 13*, AddAB conf 5, RecBCD counter 5.9*, bact viab count 5, RecBCD conf 4, Ecoli viability 5 and AddAB counter 8.
CCC(=O)Nc1ccc(C(=O)OCc2ccc(Cl)c(Cl)c2)cc1 was read as AI-2 QS modul 30, E coli growth-1 0, AddAB inh 3, Tat transport -6, E coli growth-2 0.73 and phage Ecoli inh 4.
`OC(c1cc(-c2cccc(Cl)c2)nc2ccccc12)C1CCCCN1` (configuration not stated) gave Tat transport -6, E coli growth-2 0.6 and phage Ecoli inh 4.
`CCOc1cc(C=NNC(=O)c2ccccn2)ccc1OC(=O)c1ccc(F)cc1` gave E coli growth-2 0.72.
O=C(C=Cc1ccccc1)N1CCCC1CO (configuration not stated) was read as E coli growth-2 0.64.
For O=C(O)CC1S/C(=N/N=C/c2ccccn2)NC1=O (configuration not stated) the results were AI-2 QS modul 12, E coli growth-1 19*, AddAB inh 22*, Tat transport -7, phage Ecoli inh 22*, AddAB conf 17*, RecBCD counter 18*, bact viab count 15, RecBCD conf 10, Ecoli viability 13 and AddAB counter 12.
For O=C(NN=Cc1cn(-c2cccs2)nc1-c1ccccc1)c1ccccc1Cl the results were E coli growth-2 0.7.
`O=c1ccsn1Cc1ccccc1` gave AI-2 QS modul 65, E coli growth-1 9, AddAB inh 75*, Tat transport 22, E coli growth-2 0.044*, phage Ecoli inh 14*, AddAB conf 102*, RecBCD counter 29*, bact viab count 26*, RecBCD conf 8, Ecoli viability 10 and AddAB counter 77*.
Cc1onc(-c2ccccc2)c1C(=O)NC(=S)NNC(=O)c1ccccc1O was read as AI-2 QS modul 34, E coli growth-1 25*, AddAB inh 24*, Tat transport 2, E coli growth-2 0.62, phage Ecoli inh 24*, AddAB conf 25*, RecBCD counter 24*, bact viab count 25, RecBCD conf 14*, Ecoli viability 17 and AddAB counter 29*.
